Compound activity from PubChem BioAssay.
Most compounds without a hit are left out; they make up all but 17% or so of the library.
TDP1 cell CPT: DT40-hTDP1 cell growth loss with CPT; Potency, µM (series often up to 46.2 µM), actives largely listed as inhibitors; chicken DT40 Tdp1-/-;hTDP1 cells + 20 nM CPT, ATP luminescence, 48 h; 420,000 compounds, 12% hits; further: nearly all actives have a fitted effect of over 55% in size
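Chicken DT40 Tdp1-/- cells stably complemented with human TDP1 were seeded at 400 cells/well in medium containing 20 nM camptothecin, exposed to pin-transferred compounds, and grown at 37 °C for at least 48 hr. Viability was read as ATP luminescence.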
TGFb inhibitor: blocks TGF-b signaling. HepG2 CAGA-GFP TGF-b/SMAD3 reporter, GFP fluorescence, 18 h; TGF-beta stimulated, 500 pg/mL final. Potency, µM (series often up to 46.1 µM), hits mostly inhibitors. 410,000 compounds, 1.2% hits. AID 588855; further: nearly all actives have a fitted effect of over 65% in size
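Read-out: total well GFP (ex488/em500-530) summed from mean per-cell fluorescence. Cells: HEPG2 CAGA-GFP, 1% FBS DMEM, 18 h at 37 degrees C with 500 pg/mL final TGF-beta. Unstimulated wells served as the full-inhibition control; stimulated DMSO wells = 0%.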
HepG2 tox: kills HepG2 cells in TGF-b inhibitor counter-screen; HepG2 CAGA-GFP viability, ATP luminescence, 18 h; Potency, µM (titrated, usually from 46.1 µM), most hits filed as cytotoxic; 410,000 compounds, 0.76% hits
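CellTiter-Glo luminescence gave cytotoxicity after 18 hours at 37 degrees C. The cells were HepG2 CAGA-GFP in 1% FBS DMEM, stimulated with 500 pg/mL TGF-beta after compound addition. %Activity was normalised to no-cell wells (complete cell-killing) and DMSO (no toxicity), and curves were fitted and classified.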
HT1080-NT tox: kills 2HG-producing HT-1080-NT fibrosarcoma cells. 360,000 compounds, 1.6% hits. HT-1080-NT fibrosarcoma viability, CellTiter-Glo ATP luminescence, 48 h. Potency, µM (series often up to 46.1 µM), actives largely listed as cytotoxic;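 further: NT is the 2HG producing partner of a matched IDH1 knockdown line; nearly all actives have a fitted effect of over 55% in size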
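Viability by CellTiter-Glo luminescence after 48 h compound exposure at 37C of HT-1080-NT cells (750/well, RPMI, 5% FBS). % activity scaled between DMSO wells and medium-only wells, then curve-fitted and categorized by curve class.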
DT40 TDP1 no CPT: qHTS for Inhibitors of human tyrosyl-DNA phosphodiesterase 1 (TDP1): qHTS in cells in absence of CPT; DT40 Tdp1-/- hTDP1 cells, no CPT, ATP luminescence, 48 h; Potency, µM (series often up to 46.2 µM), usual class: inhibitors; 420,000 compounds, 15% hits; further: nearly all actives have a fitted effect of over 55% in size
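Chicken DT40 Tdp1-/- cells complemented with human TDP1, screened without camptothecin (DMSO vehicle only), 400 cells/well. Compounds pin-transferred, cells incubated at 37 °C for at least 48 hr. Growth read as ATP-dependent luminescence (CellTiter-Glo, 30 min at RT).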
HT1080 IDH1KD tx: toxicity to HT-1080 IDH1 knockdown cells (counter line). HT-1080 IDH1 knockdown viability, ATP luminescence, 48 h. Potency, µM (highest dose often 46.1 µM), hits mostly cytotoxic. 360,000 compounds, 2% hits
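Knockdown cells (IDH1KD HT-1080) received compounds 2 h after plating at 750 cells/well and were kept 48 h at 37 °C in 5% FBS RPMI. A CellTiter-Glo luminescence read gave % activity for curve fitting.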
Large screens that a line does not name were inactive; ! = not active in a repeat. The call rests on the fitted dose curve; in most records, active means well fitted curve in the direction sought with a large enough effect; inconclusive means small, poorly fitted or top-dose-only effect, or another doubt; inactive means no such curve, though single readings can be large; an effect the other way counts as inactive or inconclusive.

CCS(=O)(=O)N1CCc2cc(C(=O)N3CCN(c4ccc(OC)cc4)CC3)ccc21	TDP1 cell CPT inconclusive, TGFb inhibitor inconclusive, DT40 TDP1 no CPT inconclusive (no result: HT1080-NT tox, HT1080 IDH1KD tx)
Cc1ccccc1-c1cnc2c(c1)C(=O)N([C@@H](C)CO)C[C@@H](C)[C@H](CN(C)Cc1ccccc1F)O2	TDP1 cell CPT inconclusive, DT40 TDP1 no CPT 16µM
COc1ccc(OC)c(S(=O)(=O)N2c3cc(F)ccc3CCC2C)c1 (stereo not drawn)	TDP1 cell CPT 7.3µM, DT40 TDP1 no CPT inconclusive
COc1ccc(C(C(=O)NC2CCCC2)N(C(=O)c2snc(C(N)=O)c2N)c2ccccc2OC)cc1OC (stereo not drawn)	none
Cc1ccc(S(=O)(=O)N2CCC(C(=O)N3CCCCCCC3)CC2)cc1C	TDP1 cell CPT 16µM, DT40 TDP1 no CPT inconclusive
COc1cccc(C2C3=C(CCCC3=O)Nc3[nH]n(-c4ccccc4)c(=O)c32)c1 (stereo not drawn)	DT40 TDP1 no CPT inconclusive
CCN(CCCNC(=O)CN(C)S(=O)(=O)c1cccc2nsnc12)c1ccccc1	TDP1 cell CPT inconclusive, DT40 TDP1 no CPT inconclusive
Cc1ccc2c(c1)COc1c3ccc(C(=O)N[C@@H](CO)C(C)C)cc3nn1-2	TDP1 cell CPT 23µM, DT40 TDP1 no CPT 18µM
Cc1ccc(CSCC(=O)N(C)CC(=O)Nc2ccccc2Cl)cc1	DT40 TDP1 no CPT inconclusive
OCCC1CN(Cc2ccc3cc(Cl)ccc3n2)CCN1Cc1ccsc1 (stereo not drawn)	TDP1 cell CPT 13µM, DT40 TDP1 no CPT inconclusive, HT1080 IDH1KD tx inconclusive
O=C(/C=C\c1ccc2c(c1)OCO2)NC1CC(=O)N(c2ccc(F)cc2)C1 (stereo not drawn)	TGFb inhibitor inconclusive (no result: HT1080-NT tox, HT1080 IDH1KD tx)
O=C(NCc1ccc(Cl)cc1)[C@@H]1CCCN1S(=O)(=O)c1ccc(Cl)cc1	TDP1 cell CPT inconclusive, DT40 TDP1 no CPT inconclusive
CCOC(=O)c1ccc(OCC2c3cc(OC)c(OC)cc3CCN2C(=O)c2ccc(S(=O)(=O)N3CCCC3)cc2)cc1 (stereo not drawn)	TDP1 cell CPT inconclusive, DT40 TDP1 no CPT inconclusive (no result: HT1080-NT tox, HT1080 IDH1KD tx)
COc1ccccc1OCCn1cc(C(=O)c2ccco2)c2ccccc21	TDP1 cell CPT inconclusive, DT40 TDP1 no CPT 18µM
CCOC(=O)[C@]12CCCC=C1N(Cc1ccc(Cl)cc1Cl)C(=O)[C@H](CC(=O)N1CCCC1)C2	TDP1 cell CPT inconclusive, DT40 TDP1 no CPT inconclusive (no result: TGFb inhibitor, HepG2 tox)
CCCc1nc(N2CCN(S(=O)(=O)c3ccc(Cl)cc3)CC2)c2c(C)c(C)sc2n1	TDP1 cell CPT inconclusive, DT40 TDP1 no CPT inconclusive
CCc1c(C)nc(N2CCN(c3ccc(OC)cc3)CC2)[nH]c1=O	TDP1 cell CPT inconclusive, DT40 TDP1 no CPT 21µM
CCOC(=O)c1ccc(N2C(=O)c3n[nH]c(-c4cccs4)c3C2c2cccc(O)c2)cc1 (stereo not drawn)	TDP1 cell CPT 16.4µM, TGFb inhibitor 11.2µM, DT40 TDP1 no CPT 20.6µM (no result: HT1080-NT tox, HT1080 IDH1KD tx)
CCc1ccc(C(=O)COC(=O)C2=NN(c3ccccc3)C(=O)CC2)cc1	none
Cc1cccc(C)c1OCC(=O)NCC1(N(C)C)CCCCC1	none (no result: HT1080-NT tox, HT1080 IDH1KD tx)
O=C(NCC(c1cccnc1)N1CCN(c2ccc(F)cc2)CC1)c1ccco1 (stereo not drawn)	TDP1 cell CPT inconclusive, DT40 TDP1 no CPT 16µM
COc1cccc(N=c2oc3cc(O)ccc3cc2C(=O)NCC2CCCO2)c1 (stereo not drawn)	TDP1 cell CPT inconclusive, TGFb inhibitor inconclusive, DT40 TDP1 no CPT 20.6µM
CS(=O)(=O)N1CCc2cc(C(=O)N3CCN(c4cccc(Cl)c4)CC3)ccc21	TDP1 cell CPT 16.4µM, TGFb inhibitor inconclusive, DT40 TDP1 no CPT 18.4µM!
COC(=O)C1CN(Cc2ccccc2)C(=O)C1=O (stereo not drawn)	none
